Only a selection was taken, and hits are over-represented in it overall.
KDM5B inh – blocks human KDM5B histone demethylase activity; Q9UGL1; actives 2.6% (n = 220,000); KDM5B demethylase, FDH-coupled NADH fluorescence (FDH is formaldehyde dehydrogenase); Potency, µM (series often up to 57.7 µM), actives largely listed as inhibitors; active = well fitted inhibition curve with a large enough effect; also: nearly all actives have a fitted effect of over 70% in size
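Inhibition is measured as reduced NADH fluorescence generation from FDH coupling to formaldehyde release. Truncated KDM5BΔAP at 200 nM final acts on H3K4me3 peptide (12.5 µM in substrate mix) in pH 7.5 HEPES buffer with Tween-20, 30 min, room temperature.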
A number is an active result; . = inactive.

SMILES	KDM5B inh
O=C(C1CCN(C(=O)N2CC3CC(C2)[C@H]2CCCC(=O)N2C3)CC1)N1CCN(c2ccccc2)CC1 (some centres not stated)	.
COc1ccc(CCC(=O)N2CCC3(CC2)NC(=O)N(c2cccc(Cl)c2)N3)cc1	.
O=C(C1CC1)N1CCCC2(COc3ccccc3[S+](=O)([O-])N2)C1 (configuration not stated)	.
COc1ccc(-c2nccn3cc(C(=O)NCCc4ccccn4)nc23)cc1	25.1µM
COCCCNc1ccc2nnc(-c3ccc(C)cn3)n2n1	39.8µM
O=C(c1ccc(-c2ccco2)cc1)N1CCOc2ccc(CN3CCN(c4ccccn4)CC3)cc2C1	28.2µM
O=C(CCc1ccccc1)NCc1nnc2ccc(-c3ccccc3)nn12	28µM
O=C(N1CC23C=CC(CC2CC12CCCCC2)O3)C(F)(F)F (configuration not stated)	.
O=C(c1cc2cc(Br)ccc2oc1=O)N1CCc2ccccc2C1	.
Cc1ccnc(SCc2nc3cc(NS(=O)(=O)c4ccc(Cl)cc4)ccc3n2C)n1	.
COc1ccc(-c2cc(=O)oc3cc(OCC(=O)NCCN4CCOCC4)ccc23)cc1	.
CNC(=O)NC(=O)C(C)SC(C)c1c(F)cccc1F (configuration not stated)	.
CC(C)(C)CC(=O)Nc1ccncc1	.
CCOc1ccc(C2Nc3ccccc3C(=O)N2C2CC2)cc1OC (configuration not stated)	.
CCN(CC)S(=O)(=O)c1ccc2c(c1)CC(C(=O)NCCc1ccc(SC)cc1)N2C(C)=O (configuration not stated)	.
COCCNC(=O)[C@H]1C[C@H](Oc2ccccc2)CN1C(=O)C(C)C	.
Cc1sc2nc(CN3CCOCC3)nc(N(C)CC(=O)Nc3cccc(F)c3)c2c1C	.
COC(=O)CNC(=O)c1cc(-c2cccs2)nc2ccccc12	.
Cc1ccc(C(=O)NCCC(=O)NCc2ccco2)cc1	.
CCOc1ccc2c(n1)CCN(C(=O)c1ccc(OC)cc1OC)C2	.
O=C(C1CCC1)N1CCCC(c2noc(COc3ccccc3)n2)C1 (configuration not stated)	.
CC(C)(Oc1nn(CC2CCOCC2)c2ccccc12)C(=O)NCCc1ccccc1	35µM
Cc1ccc(CNc2nc3c(c(=O)n(C)c(=O)n3C)n2Cc2cccc3ccccc23)cc1	.
CCN1CCN(C(=O)c2ccc3[nH]c(C)c(C)c3c2)CC1	.
O=C(Nc1ccccc1)c1ccc(CSc2ccc3c(c2)OCCCO3)cc1	.
SMILES	KDM5B inh
Cc1nc2cc(NS(=O)(=O)c3ccc(C(C)(C)C)cc3)ccc2o1	.
CSc1ccc(NC(=O)C2CCCCC2)cc1	.
O=C(NCCC1CCN(C(=O)Nc2cc(F)cc(F)c2)CC1)c1ccc(F)cc1	.
O=C(CCCc1cccs1)N(CC1CCOC1)C1CC1 (configuration not stated)	.
Cc1ccc(-c2noc(CNc3ccc(Cl)c(Cl)c3)n2)cc1	.
O=C(CCc1c[nH]c2ccccc12)OCC(=O)N1CCOCC1	.
Cc1ccc(NC(=O)Cn2ccn3nc(-c4ccccc4)c(CO)c3c2=O)cc1F	.
O=C(COc1ccc(Cl)cc1)NCCc1csc(-c2ccncc2)n1	.
CCC(C)C(=O)Nc1cc(S(=O)(=O)N(CC)CC)ccc1N1CCOCC1 (configuration not stated)	.
CCOC(=O)C(NC(=O)c1ccc(OC)cc1)(Nc1cc(Cl)ccc1OC)C(F)(F)F (configuration not stated)	.
CC(=O)N1CCc2c(c3ccccc3n2C)C1	25.1µM
COC[C@H]1CCCN1[C@@H]1[C@H](O)[C@H](CO)O[C@@H]1CNC(=O)Nc1cccc(Cl)c1	.
CC1CCN(Cc2ccc(C(=O)N[C@@H]3CCNC[C@H]3O)o2)CC1	.
COc1ccccc1-c1ccc2ncc(Nc3cccnc3OC)n2n1	.
COCCNC(=O)c1cc(-c2ccc(OC)cc2)nc2onc(C3CCNC3)c12 (configuration not stated)	79µM
C[C@H]1[C@@H]2[C@H]3OC(=O)[C@H](C)C3CC[C@@]2(C)CC[C@@H]1NC(=O)c1ccncc1 (some centres not stated)	.
CCn1nc(C(=O)NCC(c2ccco2)N2CCCC2)c2ccccc2c1=O (configuration not stated)	.
C=CCOc1cccc(NC(C)=O)c1	.
CCN1CCCC1CNC(=O)Cn1nc2c(cc1=O)CCCC2 (configuration not stated)	.
O=C(NCC1CC1)c1nc2c(o1)CCN(Cc1cccc(F)c1)CC2	.
COc1ccc(NC(=O)N2CCc3c(c4ccccc4n3C)C2)cc1	25.1µM
O=S(=O)(c1ccc2c(c1)CCN2Cc1cccc(Cl)c1)N1CCOCC1	.
CCNC(=O)N1CCC(c2noc(-c3ccccc3)n2)C1 (configuration not stated)	.
CCOc1ccccc1NC(=O)C1CC(=O)Nc2nc3ccccc3n21 (configuration not stated)	.
Cc1cccc(-c2nn3c(N(C)C)cc(C)nc3c2C)c1	.
SMILES	KDM5B inh
CCn1ncc(C(=O)N[C@@H]2CN(c3ncccn3)C[C@H]2CN(C)C)c1C	25µM
N#C/C(=C/c1ccccc1OCc1ccccc1)c1cccc(F)c1	.
O=C(Cc1c[nH]c2ccccc12)Nc1ccc(F)c(F)c1	.
O=C(NCCc1ccccc1)c1cc2n(n1)CC(c1ccc(Cl)cc1)OC2 (configuration not stated)	.
COCCN1CCC2(CCC1=O)CCN(C(=O)c1ccc(Cc3c(C)noc3C)o1)CC2	.
Cc1cccc(-c2nc(CS(=O)CC(=O)NCc3ccc(F)cc3)c(C)o2)c1 (configuration not stated)	.
CC1Cc2cc(S(=O)(=O)NCCC(=O)NCc3ccco3)ccc2N1C(=O)C1CC1 (configuration not stated)	.
CSc1ncc(C(=O)NCc2ccccc2)c(N)n1	.
Cc1cc(C(=O)N2[C@@H]3CC[C@H]2CC(NC(=O)c2ccc(F)cc2)C3)nn1C (some centres not stated)	.
COc1cccc(NC(=O)Cn2c(N3CCc4ccccc4C3)nc(C)cc2=O)c1	11µM
O=C1[C@H]2CN(Cc3cccc(Cl)c3)C[C@H]2C(=O)N1CCN1CCc2ccccc2C1	.
CCS(=O)(=O)N1CCC(Oc2ncccc2C(=O)N(C)C)C1 (configuration not stated)	.
COCC1CN(C(C)=O)CC12CCN(Cc1ccccc1C)CC2 (configuration not stated)	.
CC(C)N1CCN(Cc2nnc3cc(-c4nc(-c5ccccc5)no4)ccn23)CC1	.
CCN1C(=O)CCN(C(=O)c2cccc(C#N)c2)CC12CCOCC2	.
COc1ccc2[nH]c(=O)c(CCC(=O)N(C)CCc3ccccc3)cc2c1	28µM
O[C@H]1[C@H](NCc2cnc3ccccc3c2)[C@@H](c2ccc(N3CCOCC3)nc2)C[C@H]1O	.
CCn1nc(C)c(-c2nc(C3CCOC3)no2)c1C (configuration not stated)	.
O=C(CN1CCCC1)NCCCc1ccccc1	.
Cc1nc2cc(NC(=O)C3CCCCC3)ccc2o1	.
CCc1noc(-c2ccn3c(CNC(=O)c4ccc(C)c(F)c4)nnc3c2)n1	.
OCCc1cc(CC2(NC3CCOCC3)COC2)no1	.

Bioassay records as filed in PubChem BioAssay.
